Values joined by “and” are separate entries in the source; they are usually repeats but may differ in a detail not shown here. Identical values can stand only once. Screen size: about 6,400 compounds; about 610 (9.5%) were called active. No stated cut-off is given here; in the data, active means activity change below about -70%; inconclusive means no clear call, values can overlap the other calls; inactive means above that. The list comes from a sample in which actives are over-represented; it also holds similar structures and randomly drawn compounds. The source holds several records for some structures; these can differ, active in one and inactive in another. *1 amine or outer side, *2 acyl side, *3 side chain or, on linkers, in order; H or OH if unused. Where a SMILES comes first, the peptide text is derived from it. [ ]: non-standard residue; d: D form. LeuΨ(S-CHOHCH2)Ala = CC(C)C[C@H](N[*:1])[C@@H](O)C[C@@H](C)C(=O)[*:2]

The experiment in a line: Toxoplasma gondii ME49Luc growth in HeLa cells, luciferase, no IFN-y, primary screen (AID 1259421). As to conditions: T. gondii ME49Luc in HeLa, 72 h, stronger effect = lower value, concentration not given here.
In the case of `O=C1C=CC(=O)C2=C1C1c3ccccc3C2c2ccccc21`, the activity change, negative = inhibition is -2.66% (inactive). For the compound `O=C1c2ccccc2S(=O)(=O)N1CCCN1CCN(c2ncccn2)CC1`, the activity change, negative = inhibition was 6.33% (inactive). Regarding `COc1ncnc(N)c1OC`, the activity change, negative = inhibition was 8.31% (inactive).

Regarding `Cl/C(=C\n1cncn1)c1ccc(Cl)cc1Cl`, the activity change, negative = inhibition was -11.5% (inactive). As to `Cn1cc(CNCC2CCN(c3ncc(C(=O)NO)cn3)CC2)c2ccccc21`, the activity change, negative = inhibition was -88.1% (active). Consider `O=C(OC1C[C@@H]2CC3C[C@H](C1)N2CC3=O)c1c[nH]c2ccccc12` (some centres not stated), for which the activity change, negative = inhibition was -0.997% (inactive). Turning to `N#CCNC(=O)c1ccc(-c2ccnc(Nc3ccc(N4CCOCC4)cc3)n2)cc1`, the activity change, negative = inhibition is -88.6% (active). As for `Nc1ccncc1N`, the activity change, negative = inhibition is -3.18% (inactive). Take `CCc1cc(-c2n[nH]c(C)c2-c2ccc3c(c2)OCCO3)c(O)cc1O`: the activity change, negative = inhibition was -16.3% (inactive). As to `CCC(=O)OCC(=O)[C@@]1(OC(=O)CC)[C@@H](C)C[C@H]2[C@@H]3CCC4=CC(=O)C=C[C@]4(C)[C@@]3(F)[C@@H](O)C[C@@]21C`, the activity change, negative = inhibition was -3.54% (inactive). `Cc1cc(Nc2ccc(NC(=O)c3ccc(Nc4ccnc5ccccc45)cc3)cc2)nc(N)n1`: the activity change, negative = inhibition is -89.9% (active). For the compound `COC(=O)[C@H](Cc1ccccc1)NC(=O)[C@@H](N)CC(=O)O` (H-Asp-Phe-OMe), the activity change, negative = inhibition was 0.919% (inactive).

In the case of `Clc1ccc(CO/N=C(\Cn2ccnc2)c2ccc(Cl)cc2Cl)c(Cl)c1`, the activity change, negative = inhibition was -81.5% (active) and 40% (inactive). On to `CC(=O)O[C@H]1CC[C@@]2(C)C(C[C@@H](OC(C)=O)[C@]3(C)C2CC[C@@]2(C)[C@H](c4ccoc4)OC(=O)[C@H]4O[C@]423)C1(C)C` (some centres not stated), for which the activity change, negative = inhibition is -27.9% (inactive). As for `COc1ccc(CN2C(=O)C(=O)c3cc(OC(F)(F)F)ccc32)cc1`, the activity change, negative = inhibition was -31.8% (inactive). On to `CC(=O)O[C@@H]1CC[C@@]2(C)C(C[C@@H](OC(C)=O)[C@@]3(C)C4=CC(=O)O[C@@H](c5ccoc5)[C@]4(C)CCC23)C1(C)C` (some centres not stated), for which the activity change, negative = inhibition was 12.5% (inactive). For the compound `COc1nccc(-c2c(-c3ccc(F)cc3)ncn2C2CCNCC2)n1`, the activity change, negative = inhibition was -64.9% (inactive). In the case of `CC(C)(C)N1CCC(c2ccccc2)(c2ccccc2)CC1` it was 14.2% (inactive); in that of `CC(=O)N[C@H]1CSSC[C@@H](C(N)=O)NC(=O)[C@H](C(C)C)NC(=O)[C@H](C)NC(=O)[C@H](Cc2cnc[nH]2)NC1=O`, -4.46% (inactive). Consider `CC(C)NC(=O)COc1cccc(-c2nc(Nc3ccc4[nH]ncc4c3)c3ccccc3n2)c1`, for which the activity change, negative = inhibition was -49.1% (inactive). The figure for `NCCCCN=C(N)N` is 12.5% (inactive); for `CCOC(=O)c1cc(C#N)c(N2CCC(C(=O)NS(=O)(=O)Cc3ccccc3)CC2)nc1C` it is 13.4% (inactive).

As to `Clc1ccc(C(Cn2ccnc2)OCc2c(Cl)cccc2Cl)c(Cl)c1` (configuration not stated), the activity change, negative = inhibition was -52.5% (inactive).

As for `CCCCCCCCCCCCCC(=O)OC(C)C`, the activity change, negative = inhibition is 13.1% (inactive). As to `C[C@]12C=CC(=O)C=C1CCC1C2C(=O)C[C@@]2(C)C1CC[C@]2(O)C(=O)CO` (some centres not stated), the activity change, negative = inhibition was -0.495% (inactive).

For the compound `c1ccc(-c2[nH]ncc2-c2ccnc3ccccc23)nc1`, the activity change, negative = inhibition is -65.8% (inactive) and -82.5% (active).

On to `COc1cc2nccc(Oc3ccc(NC(=O)C4(C(=O)Nc5ccc(F)cc5)CC4)cc3)c2cc1OC`, for which the activity change, negative = inhibition is -93.3% (active). Take `CC(C)(C)c1ccc(-c2nc3ccccc3[nH]2)cc1`: the activity change, negative = inhibition is -87.4% (active).

Regarding `CNC(=O)CN1CCC(Oc2cc3c(Nc4cccc(Cl)c4F)ncnc3cc2OC)CC1`, the activity change, negative = inhibition is -53.4% (inactive).

For `OCc1cc2c(cn1)[nH]c1ccccc12`, the activity change, negative = inhibition was 12.8% (inactive). In the case of `CC(=O)OCC(=O)[C@@]1(O)CCC2C3C[C@H](C)C4=CC(=O)C=CC4(C)C3[C@@H](O)CC21C` (some centres not stated) it was -6.72% (inactive); in that of `COC(=O)C1=C(C)NC(C)=C([N+](=O)[O-])[C@@H]1c1ccccc1C(F)(F)F`, 1.1% (inactive); in that of `COc1cc([C@@H]2c3cc4c(cc3C(O[C@@H]3O[C@@H]5CO[C@@H](c6cccs6)OC5[C@H](O)[C@H]3O)C3COC(=O)[C@@H]32)OCO4)cc(OC)c1O` (some centres not stated), -79.4% (active). Consider `CCCOc1ccc2nc(NC(=O)OC)sc2c1`, for which the activity change, negative = inhibition was 106% (inactive).

Regarding `CC(=O)OC[C@H]1O[C@@](COC(C)=O)(O[C@H]2O[C@H](COC(C)=O)[C@@H](OC(C)=O)[C@H](OC(C)=O)[C@H]2OC(C)=O)[C@@H](OC(C)=O)[C@@H]1OC(C)=O`, the activity change, negative = inhibition is 4.98% (inactive). As to `O=C(O)CC/C=C/CC1COC(c2ccccc2Cl)OC1c1ccccc1O` (configuration not stated), the activity change, negative = inhibition was 11.4% (inactive).

With `O=C(c1ccc(F)cc1)C1CCN(CCCCc2ccccc2)CC1`, the activity change, negative = inhibition is 3.6% (inactive) and 8.67% (inactive). As to `CCCCCCCC(=O)O`, the activity change, negative = inhibition was 9.6% (inactive) and 5.48% (inactive). For `CO[C@H]1C(=O)[C@@]2(C)[C@H]([C@@H](OC(=O)c3ccccc3)[C@@]3(O)C[C@H](OC(=O)[C@H](O)[C@@H](NC(=O)OC(C)(C)C)c4ccccc4)C(C)=C1C3(C)C)[C@]1(OC(C)=O)CO[C@@H]1C[C@H]2OC`, the activity change, negative = inhibition is -82.6% (active). `CC(C)n1nc(-c2ccc3oc(N)nc3c2)c2c(N)ncnc21`: the activity change, negative = inhibition is -74.3% (active). Consider `CS(=O)(=O)c1ccc(C(O)[C@H](CF)NC(=O)C(Cl)Cl)cc1` (some centres not stated), for which the activity change, negative = inhibition was -54.7% (inactive) and -27.8% (inactive).

As for `COc1ccc2[nH]c(I)c(CCNC(C)=O)c2c1`, the activity change, negative = inhibition was 14.7% (inactive) and -1.11% (inactive). The figure for `Nc1ncnc2c1ncn2CCOCP(=O)(O)O` is 5.36% (inactive); for `COC(=O)c1cc(OC)c2c(c1-c1c(C(=O)OC)cc(OC)c3c1OCO3)OCO2` it is 11.4% (inactive); for `COc1cc2c(cc1OC)C(=O)CC2` it is 4.96% (inactive).

For `O=C(O)c1ccc2c(c1)OCO2`, the activity change, negative = inhibition was 16% (inactive). For `CC(C)(C(=O)O)c1ccc(C(=O)CCCN2CCC(OC(c3ccccc3)c3ccccc3)CC2)cc1`, the activity change, negative = inhibition was 6.98% (inactive). `Clc1ccc(N/N=C(\c2ccccc2)c2ccccn2)nc1`: the activity change, negative = inhibition was 31.4% (inactive).

Turning to `COC1CCN(C(=O)c2cc(Cc3n[nH]c(=O)c4ccccc34)ccc2F)CC1`, the activity change, negative = inhibition is 11.9% (inactive). In the case of `CCOC(=O)[C@H]1O[C@@H]1C(=O)N[C@@H](CC(C)C)C(=O)NCCC(C)C` it was 12.9% (inactive) and 2.41% (inactive); in that of `Cc1cc(Oc2ccc3nc(COc4ccc(CC5SC(=O)NC5=O)cc4)n(C)c3c2)cc(C)c1N` (configuration not stated), 12.3% (inactive). `CC(CCC(=O)NCC(=O)O)C1CCC2C3CCC4CC(O)CCC4(C)C3CC(O)C12C` (configuration not stated): the activity change, negative = inhibition is -5.76% (inactive). For the compound `CCC(C)[C@H]1O[C@]2(C=C[C@@H]1C)C[C@@H]1C[C@@H](C/C=C(\C)[C@@H](OC3C[C@H](OC)C(O[C@H]4C[C@H](OC)[C@@H](NC(C)=O)[C@H](C)O4)[C@H](C)O3)[C@@H](C)/C=C/C=C3\CO[C@@H]4[C@H](O)C(C)=C[C@@H](C(=O)O1)[C@]34O)O2` (some centres not stated), the activity change, negative = inhibition is -6.74% (inactive). Turning to `CCOC(=O)C1=CCCC[C@H]1S(=O)(=O)Nc1ccc(F)cc1Cl`, the activity change, negative = inhibition is 18.7% (inactive). In the case of `CC1(C)CC(=O)c2c(C(F)(F)F)nn(-c3ccc(C(N)=O)c(NC4CCC(OC(=O)CN)CC4)c3)c2C1` (configuration not stated) it was -75.4% (active); in that of `O=C(CCc1ccc(O)cc1)c1c(O)cc(O)cc1O[C@@H]1O[C@H](CO)[C@@H](O)[C@H](O)[C@@H]1O`, 6% (inactive); in that of `Cc1c(CN2CCN(C(=O)[C@H](C)O)CC2)sc2c(N3CCOCC3)nc(-c3cnc(N)nc3)nc12`, -21.6% (inactive). The figure for `COc1ccccc1Oc1c(NS(=O)(=O)c2ccc(C)cn2)nc(-c2ccncc2)nc1OC` is 7.32% (inactive); for `COc1ccc(CNc2nc(N3CCC[C@H]3CO)ncc2C(=O)NCc2ncccn2)cc1Cl` it is -6.59% (inactive); for `O=C1NC(=O)/C(=C\c2ccc(-c3ccc(F)cc3)o2)S1` it is 32.3% (inactive). With `CC(=O)c1ccc(N2CCOCC2)cc1O`, the activity change, negative = inhibition is 0.777% (inactive). The figure for `CC(C)C[C@H](NC(=O)[C@H](CC(N)=O)NC(=O)[C@@H](NC(=O)[C@@H](N)CCC(=O)O)C(C)C)[C@@H](O)C[C@@H](C)C(=O)N[C@@H](C)C(=O)N[C@@H](CCC(=O)O)C(=O)N[C@@H](Cc1ccccc1)C(=O)O` (H-EVN[LeuΨ(S-CHOHCH2)Ala]AEF-OH) is 3.01% (inactive); for `N#Cc1ccccc1OCC(O)CNCCNC(=O)Nc1ccccc1` (configuration not stated) it is 10.2% (inactive) and -13.2% (inactive). With `Oc1c(Cl)cc(Cl)c(Cl)c1Cc1c(O)c(Cl)cc(Cl)c1Cl`, the activity change, negative = inhibition is -88.2% (active) and -95.3% (active). As to `Nc1nc(=O)n([C@H]2C[C@H](O)[C@@H](CO)O2)cc1F`, the activity change, negative = inhibition is -94.3% (active).

In the case of `O=C(NO)c1cnc(N2CCN(S(=O)(=O)c3ccc4ccccc4c3)CC2)nc1`, the activity change, negative = inhibition was -82.9% (active). `CC(C)C[C@H](NC(=O)[C@H](CCc1ccccc1)NC(=O)CN1CCOCC1)C(=O)N[C@@H](Cc1ccccc1)C(=O)N[C@@H](CC(C)C)C(=O)[C@@]1(C)CO1`: the activity change, negative = inhibition is -76.7% (active). The figure for `CC(C)C[C@H](NC(=O)[C@H](Cc1ccccc1)NC(=O)c1cnccn1)B(O)O` is -73.2% (active) and -72% (active); for `N#CC(C#N)Cc1ccc(O)cc1` it is 0.596% (inactive). As to `CC(C)(Oc1ccc(Cl)cc1)C(=O)N1CSCC1C(=O)O` (configuration not stated), the activity change, negative = inhibition is 19% (inactive). Consider `CC(C)CCNc1ncccc1C(=O)N1CCN(Cc2ccccc2)CC1`, for which the activity change, negative = inhibition was 7.68% (inactive). As to `CC(C)(CO)C(O)C(=O)NCCC(=O)NCCSSCCNC(=O)CCNC(=O)C(O)C(C)(C)CO` (configuration not stated), the activity change, negative = inhibition was 0.59% (inactive). With `CS(=O)(=O)NC(=O)CCC/C=C\C[C@H]1C(=O)C[C@@H](O)[C@@H]1/C=C/[C@@H](O)COc1ccccc1`, the activity change, negative = inhibition was 0.217% (inactive). Consider `CC(C)N=c1cc2n(-c3ccc(Cl)cc3)c3ccccc3nc-2cc1Nc1ccc(Cl)cc1`, for which the activity change, negative = inhibition was -81.2% (active) and 17.4% (inactive). The figure for `O=C(CCCCCCC(=O)Nc1cccnc1)NO` is -92.1% (active). Regarding `CCC(=O)O[C@@]1(C(=O)CCl)[C@@H](C)C[C@H]2[C@@H]3C[C@H](F)C4=CC(=O)C=C[C@]4(C)[C@]3(F)[C@H](O)C[C@@]21C`, the activity change, negative = inhibition is 6.07% (inactive).

With `Cc1ccc(-c2cc(C(F)(F)F)nn2-c2ccc(S(N)(=O)=O)cc2)cc1`, the activity change, negative = inhibition is 17% (inactive) and 0.0196% (inactive).

Source of the values: PubChem BioAssay AID1259421 (Broad Institute, 2018).
